This is part of a sample that, as a whole, favours compounds with a hit. Of some 79,000 tested, about 15% had one in any assay. The source made the active and inactive calls. Cut-off read from the data, not from the text of the source: active = growth inhibition above about 70%; inactive = the rest.
What was measured:
[1] = NCI Yeast Anticancer Drug Screen. Data for the rad50 strain (AID 155);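 note: 0% = growth of vehicle-only cultures of the same strain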; settings: S. cerevisiae rad50 strain growth inhibition; at 50.0 µM; stronger effect = higher value
How it was run: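 A DNA repair-deficient yeast mutant serves as the test organism; compound-induced growth inhibition is calculated against vehicle-treated cells.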

[2] = NCI Yeast Anticancer Drug Screen. Data for the mec2-1 strain (AID 157); settings: S. cerevisiae mec2-1 strain, at 50.0 µM, stronger effect = higher value
How it was run: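 Using mec2-1 yeast: add compound, measure growth, express inhibition versus vehicle-treated cultures.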

[3] = NCI Yeast Anticancer Drug Screen. Data for the sgs1 mgt1 strain (AID 161);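 note: 0% = growth of cultures given vehicle only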; settings: S. cerevisiae sgs1 mgt1 strain, at 50.0 µM, stronger effect = higher value
How it was run: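 This yeast growth screen uses a strain with defined DNA-repair lesions; compound-treated growth is compared with vehicle-treated growth.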

[4] = NCI Yeast Anticancer Drug Screen. Data for the cln2 rad14 strain (AID 165);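 note: 0% = growth equal to vehicle treated cultures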; settings: S. cerevisiae cln2 rad14 strain, at 50.0 µM, stronger effect = higher value
How it was run: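 Yeast strain cln2 rad14, bearing defects in cell cycle control and DNA repair, serves as the test system; values reflect growth inhibition compared with vehicle.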

[5] = NCI Yeast Anticancer Drug Screen. Data for the bub3 strain (AID 167); settings: S. cerevisiae bub3 mutant strain, at 50.0 µM, stronger effect = higher value
How it was run: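 Inhibition values come from growth of compound-treated mutant yeast normalised to vehicle-treated controls.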

[6] = NCI Yeast Anticancer Drug Screen. Data for the mlh1 rad18 strain (AID 175); settings: S. cerevisiae mlh1 rad18 strain growth inhibition; at 50.0 µM; stronger effect = higher value
How it was run: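 Steps: expose repair-defective yeast to compound; measure growth; express inhibition against vehicle-treated controls.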

Measured: growth inhibition

CCOC(=O)N1C2C(c3ccccc3)=NC(C)(C)N2C(c2ccc([N+](=O)[O-])cc2)N1C(=O)OCC (stereo unspecified)
inactive: [1] 17.9% | [2] -7% | [3] -4.55% | [4] 15.2% | [5] -2.2% | [6] -2.9%

COC1=CC(=O)C(C(C)=O)=C(O)C1=O
inactive: [1] 0.05% | [2] -7.95% | [3] -6.5% | [4] 4.7% | [5] -5.6% | [6] -4.05%

Cc1ccc(C)c(NC(=O)NC(C)C)c1
inactive: [1] -0.6% | [2] 0.5% | [3] 5.45% | [4] -25.6% | [5] -5.3% | [6] -0.35%

Nc1c(Br)cc2c([nH]c(=O)c3cc(Br)ccc32)c1Br
inactive: [1] 47.1% | [2] 32.2% | [3] 27.1% | [4] 27.8% | [5] 8.75% | [6] 32.1%

CC1CN=C(N(Cc2ccccc2)C(=O)Nc2ccc(Cl)c(Cl)c2)S1 (stereo unspecified)
inactive: [1] -4.25% | [2] 27.9% | [3] -0.35% | [4] 26.7% | [5] -0.65% | [6] 0.35%

CC1=C/C(=C(/c2cccc(S(=O)(=O)O)c2)c2cc(C)c(O)c(C(=O)O)c2)C=C(C(=O)O)C1=O
inactive: [1] 4.4% | [2] -21.8% | [3] -3.7% | [4] 25.2% | [5] -3.7% | [6] 9.05%

O=c1[nH]cnc2ccccc12
inactive: [1] 39% | [2] -1.55% | [3] 0.2% | [4] -7.3% | [5] 16.6% | [6] 14.7%

CCc1ccccc1OCc1ccccc1
inactive: [1] 18.4% | [2] 11.8% | [3] 14.2% | [4] 6.9% | [5] 1% | [6] 1.75%

O=C(CCNC(=O)OCc1ccccc1)NC(Cc1ccccc1)C(=O)OCc1ccccc1 (stereo unspecified)
inactive: [1] -0.9% | [2] -14.2% | [3] 4.55% | [4] -15.3% | [5] 2.4% | [6] 7.65%

Nc1[nH]c(=S)[nH]c(=S)c1N
inactive: [1] -30.6% | [2] -8.6% | [3] -15.2% | [4] -44.8% | [5] -15.3% | [6] -25.4%

COc1ccccc1/C=N/N1C(=O)C2C3C=CC(O3)C2C1=O (stereo unspecified)
inactive: [1] 2.35% | [2] 9.8% | [3] 0.1% | [4] 0.15% | [5] 3.45% | [6] 14.5%

CCOc1c(N=Nc2ccccc2OC)c(-c2ccccc2)nn1C(=S)S
inactive: [1] 33.4% | [2] 42% | [3] 24.8% | [4] 5.75% | [5] 66.7% | [6] 18.9%

O=c1c2ccccc2oc2cc3c(c(O)c12)CCCC3
inactive: [1] -7.65% | [2] -13.9% | [3] -14.5% | [4] -6.95% | [5] 3.15% | [6] -2.95%

c1ccc(Nc2ccc3ccccc3n2)cc1
inactive: [1] 40.6% | [2] 4.75% | [3] 40.5% | [4] 14% | [5] -1.8% | [6] 16.4%

CC(=O)NC(Cc1ccccc1)/C(C)=N\O (stereo unspecified)
inactive: [1] -3.15% | [2] -2.05% | [3] -2.65% | [4] -15.2% | [5] 5.25% | [6] 4.8%

c1ccc(-c2cc3c4ccccc4ccn3c2)cc1
inactive: [1] 15.2% | [2] 10.2% | [3] 20.2% | [4] 3.65% | [5] -2.95% | [6] -5.95%

Cc1cccnc1NCc1ccccn1
inactive: [1] 3.1% | [2] -0.9% | [3] 15.1% | [4] 4.35% | [5] 1.75% | [6] 3.35%

CCOC(=O)CC[C@H](NC(=O)c1nc[nH]c1[N+](=O)[O-])C(=O)OCC
inactive: [1] -17.8% | [2] -36% | [3] -44.4% | [4] 8.9% | [5] -7.35% | [6] -34.4%

COc1cccc(CCNc2ccncc2N)c1
inactive: [1] -22% | [2] -23.7% | [3] -24.6% | [4] -52.2% | [5] -29.1% | [6] 12.9%

CC(=O)N=Cc1c(O)[nH]c2ccccc12
inactive: [1] 36.9% | [2] 11.7% | [3] 0.5% | [4] 6.85% | [5] 8.3% | [6] 0.45%

COc1ccc(/C=C(\Cl)c2ccc(OC)cc2)cc1
inactive: [1] -2.9% | [2] 3.8% | [3] -26.6% | [4] -18.1% | [5] 5.6% | [6] -26.8%

O=C(NCc1ccc([N+](=O)[O-])cc1)c1ccccc1
inactive: [1] 4.15% | [2] 4.45% | [3] -6.4% | [4] 10.1% | [5] 0.85% | [6] 6.7%

CC(=O)OCC1COC(C)(c2ccccc2)O1 (stereo unspecified)
inactive: [1] 4.65% | [2] 0.3% | [3] -6.65% | [4] 3.7% | [5] 4.15% | [6] -9.55%

CCCCCCN(CCCCCC)CC(O)c1c(Cl)ccc2ccccc12 (stereo unspecified)
active: [1] 99.1% | [2] 96.5% | [3] 99.3% | [4] 98.6% | [5] 96.4% | [6] 98.5%

O=[N+]([O-])c1nccn1CCCNc1c2ccccc2nc2ccccc12
inactive: [1] 25.1% | [2] 7.95% | [3] 27.8% | [4] 23.1% | [5] 6.5% | [6] 17.9%

O=C(CN1CCCCC1)NC(=O)N/N=C\c1ccco1
inactive: [1] 0.1% | [2] 3% | [3] 6.1% | [4] -59% | [5] -0.15% | [6] 13.8%

O=c1ccnc2ccc3n[nH][nH]c3c12
inactive: [1] -18.4% | [2] -20.2% | [3] -7.65% | [4] 3.55% | [5] -14.2% | [6] 1.1%

O=C1CC(c2ccc(Cl)cc2)C(=O)O1 (stereo unspecified)
inactive: [1] -10.5% | [2] 12% | [3] 1.6% | [4] 3.2% | [5] -23.4% | [6] -15.1%

O=N[C@@H]1CCC[C@H](Cl)C1
inactive: [1] 3.95% | [2] -6.65% | [3] -0.1% | [4] 17.2% | [5] 5.75% | [6] 15.6%

CCCCN(CCCC)C1=Nc2ccccc2-n2c(nnc2C(=O)OCC)C1
inactive: [1] 24.4% | [2] 44.5% | [3] 22.9% | [4] 15.2% | [5] 52% | [6] 50.4%

COc1nc(N)c(NC(C)=O)c(=O)n1C
inactive: [1] 3.9% | [2] -19.2% | [3] -21.4% | [4] -4.3% | [5] -22.6% | [6] 9%

CCOC(=O)/C(C#N)=C/c1ccc(Br)cc1
inactive: [1] 15.7% | [2] 0.8% | [3] 0.3% | [4] -4.25% | [5] 7.5% | [6] 21.3%

c1ccc(C2N3CCCCC3[C@@H]3c4[nH]c5ccccc5c4CCN23)nc1 (stereo partly specified)
inactive: [1] -26.8% | [2] -36.5% | [3] -6.5% | [4] 13.3% | [5] -25.9% | [6] -4.1%

CCCOC(=O)c1cccnc1C(=O)OCCC
inactive: [1] -0.2% | [2] -10.2% | [3] 1.5% | [4] -22.4% | [5] -2.5% | [6] -6.4%

CC1c2c(Cl)nc3ccccc3c2Oc2c1c(Cl)nc1ccccc21
inactive: [1] 7.05% | [2] 5.1% | [3] -6.05% | [4] 18.3% | [5] 5.1% | [6] 22.1%

CN1CC(c2ccccc2)=Cc2c1ccc(N)c2N=N
inactive: [1] -13.3% | [2] -29.2% | [3] -0.3% | [4] 15.6% | [5] 12.8% | [6] 0.15%

CC(=O)OC1CCC2(C)C(=CCC3C2CCC2(C)/C(=N\NS(=O)(=O)c4ccc(C)cc4)CCC32)C1 (stereo unspecified)
inactive: [1] 63.7% | [2] 28.6% | [3] 43.3% | [4] -2.05% | [5] 40.3% | [6] 49.5%

CC(NCCOc1ccccc1)c1ccccc1 (stereo unspecified)
inactive: [1] 9.1% | [2] 33.4% | [3] 3.2% | [4] 10.7% | [5] -0.75% | [6] 9.25%

NNC(=O)CC1(O)CCCCC1
inactive: [1] -0.35% | [2] -9.2% | [3] 2.3% | [4] 0.4% | [5] -17.1% | [6] -19.8%

CCN(CC)CCC(=O)c1ccc(OC)cc1
inactive: [1] 7.95% | [2] 16.3% | [3] 2.45% | [4] 23.4% | [5] 7.55% | [6] 8.15%

CC/C(=C\c1ccc(OC)cc1)c1ccc(OC)cc1
inactive: [1] -16.1% | [2] -31.1% | [3] 7.05% | [4] 4.75% | [5] 1.75% | [6] -5.05%

Source: PubChem BioAssay (NCI)
